Compound activity as filed in PubChem BioAssay.
NALP1 inh: inhibitors of NALP1 inflammasome in yeast; inhibition, % at 10 µM; 280,000 tested, 0.61% active; S. cerevisiae NALP1/ASC/caspase-1 growth, X-gal OD620, 72 h; AID 2071; in the data active = inhibition mostly above about 24%, no sharp cut-off; inactive = mostly below about 32%
tim10-1 inh: tim10-1 yeast growth inhibition; S. cerevisiae tim10-1 ts strain growth, BacTiter-Glo, 24 h; inhibition, % at 20 µM; 330,000 tested, 2.2% active; AID 463190;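 active = inhibition of at least 40%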;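 also: mutant grown at 25 °C; 0% = DMSO wells with yeast and 100% = wells holding no yeast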
tim23-1 inh: inhibits growth of tim23-1 mutant yeast. 330,000 tested, 1.3% active. S. cerevisiae tim23-1 growth, BacTiter-Glo luminescence, 24 h. inhibition, % at 20 µM;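 active = growth inhibition of the mutant yeast at or above 50%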;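 also: temperature-sensitive mutant grown at 25 °C; plate controls were DMSO-treated mutant yeast for no effect and medium wells lacking yeast for full effect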
NALP3 yeast inh: NALP3 inhibition in yeast; Yeast reconstituted NLRP3/ASC/caspase-1, beta-gal luminescence, 24 h; inhibition, % at 10 µM; 330,000 tested, 0.39% active;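 active = inhibition of 50% or more; inactive = inhibition below 50%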;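 also: plate controls were induced DMSO wells for no effect and uninduced yeast grown without galactose for full effect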
TIM10 inh: growth inhibitors of TIM10 yeast strain | S. cerevisiae TIM10 strain growth, BacTiter-Glo luminescence, 24 h | inhibition, % at 10 µM | 330,000 tested, 1.4% active;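 active = inhibition of 40% or more at the single tested concentration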;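 also: wild-type TIM10 isogenic control strain grown at permissive 25 °C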
SKKanGAS inh: SKKanGAS growth inhibition; S. pyogenes SKKanGAS, kanamycin growth, BacTiter-Glo, 6 h; inhibition, % at 7.5 µM; 300,000 tested, 1.3% active; AID 1662;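 active = mean replicate score, as percent of positive control median, at least 50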;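 also: strain carries kanamycin resistance gene driven by streptokinase promoter and grows in 40 µg/ml kanamycin; loss of luminescence reflects streptokinase promoter inhibition or plain growth inhibition; 0% = median of DMSO wells and 100% = positive control at its reference dose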
tim10-1 confirm: confirmation of tim10-1 mutant yeast growth inhibitors; shares compounds with tim10-1 inh; S. cerevisiae tim10-1 ts strain growth, BacTiter-Glo, 24 h; inhibition, % at 20 µM; 7,400 tested, 56% active;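 active = inhibition of yeast growth at or above a set limit in either of two repeat tests at 20 µM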;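 also: tim10-1 mutant grown at permissive 25 °C to find synthetic lethal compounds; 0% = DMSO yeast wells and 100% = medium wells without yeast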
Active calls of the source: *; x = not tested or not shown. The list is not random: actives were taken first. Their share in the collection is about 4.9%.

SMILES | NALP1 inh | tim10-1 inh | tim23-1 inh | NALP3 yeast inh | TIM10 inh | SKKanGAS inh | tim10-1 confirm
Cc1c(C(=O)NCCCN2CCOCC2)sc2ncnc(N3CCN(c4ccccc4)CC3)c12 | 3.7 | x | x | x | x | x | x
COc1cccc(Nc2nc(C)nc3c2oc2ccccc23)c1 | 18.3 | 43.2* | 34.0 | 10.1 | 24.0 | 1.1 | 29.4
O=C(NCCCN1CCCCC1)C1CCN(S(=O)(=O)N2CCC3(CC2)OCCO3)CC1 | 3.0 | -12.3 | 2.1 | 1.5 | 10.0 | 1.6 | x
O=C(CCc1nnc2n(Cc3ccc(Cl)cc3)c(=O)c3ccccc3n12)N1CCN(c2ccccn2)CC1 | 5.5 | 44.3* | 30.6 | 23.3 | 15.4 | 22.4 | 18.6
CC1CCN(C(=O)CCc2ccc(Oc3cc([N+](=O)[O-])cc([N+](=O)[O-])c3)cc2)CC1 | -36.7 | 51.0* | 45.8 | 32.6 | 29.1 | 5.0 | 40.6*
O=C(NN1C(=O)/C(=C/c2ccc(O)cc2)SC1=S)c1ccccc1O | -10.4 | 8.1 | 13.9 | 27.0 | -1.3 | 1.9 | x
CCN(CC)c1ccc(Nc2nc(-c3cccnc3)cs2)cc1 | 26.5 | 49.3* | 29.5 | 34.0 | 2.0 | -5.2 | 33.3*
CCCc1cc(-c2n[nH]c(=S)n2C(C)c2ccccc2)cs1 (stereo not given) | 1.9 | 47.8* | 44.7 | 10.9 | 13.9 | 8.5 | 19.4
CCCCc1cc(=O)oc2cc(OC(C)C(=O)NCc3ccccn3)c(Cl)cc12 (stereo not given) | 35.3 | 41.3* | 24.4 | 5.4 | 5.2 | -1.1 | -36.0
COc1ccccc1N1CCN(C(=O)c2ccc(CSc3ccccc3)cc2)CC1 | 36.7 | 40.1* | 39.6 | 7.5 | 28.0 | 12.7 | 40.5*
C[C@@H]1CN([C@H](C)CO)C(=O)Cc2cc(NS(=O)(=O)c3cn(C)cn3)ccc2O[C@H]1CN(C)S(=O)(=O)c1ccc(Cl)cc1 | x | 3.2 | 10.4 | 4.4 | 7.1 | x | x
COc1cccc(NC(=O)C2C3CCC4C(CCC32)C4(Cl)Cl)c1 (stereo not given) | 26.4 | 42.0* | 11.0 | 0.6 | 1.5 | 1.5 | 28.6
CCC(C)c1ccc(NC(=S)Nc2ccc(OC)c(OC)c2)cc1 (stereo not given) | 14.7 | 44.1* | 38.6 | 19.8 | 29.3 | -5.4 | 32.5*
Cc1cccc(OC(C)C(=O)Nc2ccccc2C(=O)N2CCCCC2)c1 (stereo not given) | 1.8 | 30.7 | 38.1 | -1.3 | 20.1 | -0.8 | x
CC[n+]1c(C)sc2c(C)cc(C)cc21 | 21.1 | 41.7* | 29.5 | 9.6 | 24.5 | -0.6 | 33.8*
Cc1ccc(C)c(NC(=S)NNC(=O)c2csc3c2CCC(C)C3)c1 (stereo not given) | x | 44.5* | 23.3 | 8.7 | -13.0 | 28.2 | 34.4*
O=C(N(Cc1ccccc1)c1ccccn1)C12CC3CC(CC(C3)C1)C2 | 11.0 | 35.5 | 38.4 | -7.6 | 35.4 | 6.9 | x
Cc1ccc(S(=O)(=O)N2C[C@@H]3CCCC[C@@H]3[C@@H](C)[C@H]2CC(=O)c2ccccc2)cc1 | x | 15.4 | 33.2 | x | -2.8 | x | x
CC1=C(C(=O)Nc2cccc(C(=O)NC3CCCC(C)C3C)c2)SCCO1 (stereo not given) | 12.4 | 49.3* | 40.1 | 14.5 | 5.1 | 21.3 | 9.6
O=C(CCN1CCc2ccccc2CC1)c1ccc2c(c1)OCCO2 | -13.2 | 78.7* | 13.8 | -7.6 | 24.3 | 1.1 | 22.2
O=Nc1ccc(O)c2ncccc12 | 0.0 | 13.5 | -3.6 | 8.7 | -6.6 | 3.6 | x
CCOC(=O)N1CCN(C2=C(NS(=O)(=O)c3ccc(C)cc3)C(=O)c3ccccc3C2=O)CC1 | -1.8 | 48.8* | 39.0 | 5.2 | 4.9 | -10.1 | 16.9
CCn1c(-c2ccccc2)c(C(=O)CC#N)c2ccccc21 | -7.3 | 42.2* | 31.6 | 4.2 | 25.4 | 2.7 | 30.0*
COc1ccc(-n2nc(C(=O)NCC(=O)N(C)Cc3ccccc3)c3ccccc3c2=O)cc1OC | -8.0 | 0.7 | 23.3 | 20.8 | 16.6 | 14.9 | x
COc1ccc(C(C(=O)OC(C)CN(C)C)c2ccccc2)cc1 (stereo not given) | 7.6 | 14.3 | 5.5 | 5.4 | -7.2 | -0.2 | x
CSc1ccc(S(=O)(=O)NCc2ccccc2C)cc1 | -8.5 | 47.3* | 41.2 | 0.8 | 17.1 | -10.8 | 24.6
COCCCNCCCOc1ccc(Cl)cc1C(C)(C)C | -15.7 | 9.8 | 6.4 | 32.9 | 13.7 | 5.4 | x
